Screening results from PubChem BioAssay.
PI5P4K alpha inh: inhibitors of human PI5P4K alpha; P48426; 330,000 compounds, 1.2% hits; PI5P4Kalpha enzyme, ADP-Glo luminescence, 60 min; hits give low values; max response, %; active = max response of -50% or lower; inconclusive = between -30% and -50%; inactive = -30% or higher; also: value at the top dose of about 77 µM; % is scaled to controls: 0 for no effect and ±100 for the full control effect
Target sequence (P48426 whole entry, looked up): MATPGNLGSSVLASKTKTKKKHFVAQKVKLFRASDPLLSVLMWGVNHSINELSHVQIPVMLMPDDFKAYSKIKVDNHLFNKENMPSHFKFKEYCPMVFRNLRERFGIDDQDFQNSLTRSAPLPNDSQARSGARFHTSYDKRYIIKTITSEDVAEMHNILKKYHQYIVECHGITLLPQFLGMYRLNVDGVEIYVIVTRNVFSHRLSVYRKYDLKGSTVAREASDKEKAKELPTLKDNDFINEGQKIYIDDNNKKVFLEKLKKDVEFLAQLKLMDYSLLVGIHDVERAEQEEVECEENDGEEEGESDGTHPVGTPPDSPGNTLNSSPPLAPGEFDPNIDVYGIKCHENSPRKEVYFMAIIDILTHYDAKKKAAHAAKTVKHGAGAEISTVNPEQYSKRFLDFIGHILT
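Human PI5P4Kalpha with substrate in 0.038 M HEPES pH 7.4, 0.28 mM EGTA, 0.1% CHAPS, 5% DMSO; reaction started with 5 microM ATP (final), 60 min at room temperature. ADP formed read by ADP-Glo luminescence.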
PLK1 PBD block: PLK1 (human) polo-box domain binding inhibition; Potency, µM, for the others: max response, negative = inhibition, usual class: inhibitors; Plk1 PBD binding of FITC phosphopeptide, fluorescence polarization; AID 720504; 360,000 compounds, 2.8% hits; P53350; also: potency is read from the fitted curve at half-maximal effect; series mostly up to about 57 µM; % is scaled to controls: 0 for no effect and ±100 for the full control effect; nearly all actives have a fitted effect of over 65% in size
BAZ2B block: blocks human BAZ2B | Q9UIF8 | AlphaScreen BAZ2B-H3K14Ac peptide displacement | Potency, µM (highest dose often 114 µM), inactives show top-dose activity change, negative = inhibition, most hits filed as inhibitors | 360,000 compounds, 4.4% hits | AID 504333; also: potency is read from the fitted curve at half-maximal effect; % is scaled to controls: 0 for no effect and ±100 for the full control effect; nearly all actives have a fitted effect of over 60% in size
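AlphaScreen displacement of biotin-H3(5-23)K14Ac peptide (50 nM final) from BAZ2B (50 nM final) in PBS pH 7.4, 0.01% Tween-20; complex preformed 30 min RT, then compounds (top 110 uM) 30 min RT, beads 20 min dark.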
G9a inh: blocks human histone lysine methyltransferase G9a; Q96KQ7; G9a H3K9 monomethylation, AlphaScreen, 2 h; Potency, µM (titrated, usually from 102 µM), for inactives: at the top dose activity, negative = inhibition, usual class: inhibitors; 350,000 compounds, 8.8% hits; AID 504332; also: potency is read from the fitted curve at half-maximal effect; % is scaled to controls: 0 for no effect and ±100 for the full control effect; nearly all actives have a fitted effect of over 75% in size
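Signal arises when biotinylated H3K9 peptide, once monomethylated, bridges streptavidin donor and antibody-captured acceptor beads. Enzyme at 20 nM was preincubated 15 min with test compounds; peptide 500 nM and SAM 20 uM then reacted for 2 h.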
JMJD2A Tudor inh: blocks the human JMJD2A Tudor domain. AlphaScreen JMJD2A-Tudor / H3K4me3 peptide binding. AID 504339. 390,000 compounds, 4.4% hits. Potency, µM (titrated, usually from 114 µM), for inactives: top-dose activity change, negative = inhibition, actives largely listed as inhibitors. O75164; also: potency is read from the fitted curve at half-maximal effect; % is scaled to controls: 0 for no effect and ±100 for the full control effect; nearly all actives have a fitted effect of over 50% in size
HP1b binding inh: blocks HP1-beta chromodomain binding to methylated histone tails | AlphaScreen HP1-beta / biotin-H3K9me3 peptide binding | Potency, µM (titrated, usually from 114 µM), without a hit: at the top dose activity change, negative = inhibition, actives largely listed as inhibitors | 390,000 compounds, 0.56% hits | AID 540317; also: potency is read from the fitted curve at half-maximal effect; nearly all actives have a fitted effect of over 70% in size
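Compound inhibition of the preformed complex between 50 nM HP1-beta and 50 nM biotinylated H3K9me3 peptide was read by AlphaScreen. Buffer was PBS pH 7.4 with 0.01% Tween-20. Incubations ran 30 min at room temperature, with 10 ug/mL donor/acceptor beads.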
Starred values were filed as active, the others as inactive; [ ] = another dose, or the depositor's remark. Only some compounds are listed: those with a hit (about 12% of all), similar ones and a draw of the others. Unless noted, calls follow the shape of the dose curve; as a rule, active = well fitted curve in the direction sought with a large enough effect; inconclusive = small, poorly fitted or top-dose-only effect, or another doubt; inactive = no such curve, though single readings can be large; an effect the other way counts as inactive or inconclusive.

How did Cn1nc(C(F)(F)F)c(-c2ccccc2)c1NC(=O)c1nccnc1C(=O)O do in these assays?
PI5P4K alpha inh: 0.1; PLK1 PBD block: 0.2%; BAZ2B block: 79.4µM*; JMJD2A Tudor inh: inconclusive; HP1b binding inh: 34.9%

What do the screens show for `Cn1c(=O)c2nc3ccc(NC(=O)C(F)(F)F)cc3nc2n(C)c1=O`?
BAZ2B block: -1.0%; G9a inh: 5.1%[59 µM]; JMJD2A Tudor inh: 3.1%; HP1b binding inh: 37.2%

Results for Cc1ccc(NC(=O)Cc2c(Cl)cccc2Cl)cc1S(=O)(=O)N(C)C ?
PI5P4K alpha inh: -27.0; PLK1 PBD block: 6.9%; BAZ2B block: 0.3%; G9a inh: -11.3%[59 µM]; JMJD2A Tudor inh: -25.3%; HP1b binding inh: 35.8%

What do the screens show for `COc1ccc(Nc2nnc(SC(C(=O)Nc3cc(C)ccc3C)c3ccccc3)s2)cc1` (configuration not stated)?
PI5P4K alpha inh: -4.4; PLK1 PBD block: -9.8%; BAZ2B block: -18.7%; G9a inh: 50.1µM*; JMJD2A Tudor inh: -16.8%; HP1b binding inh: 2.4%

Results for CSc1ccc(-c2nc3ccc(C)cn3c2Nc2ccccc2C)cc1 ?
G9a inh: 32.5%[59 µM]; JMJD2A Tudor inh: -18.3%; HP1b binding inh: 63.2%

Results for O=C(c1ccco1)N1CCN(C2CC(=O)N(c3ccccc3)C2=O)CC1 (configuration not stated) ?
PI5P4K alpha inh: -1.4; PLK1 PBD block: -3.5%; BAZ2B block: -34.5%; G9a inh: inconclusive; JMJD2A Tudor inh: -3.6%; HP1b binding inh: 42.9%

How did O=C(CSc1nc2ccccc2[nH]1)Nc1ccc(F)c(F)c1 do in these assays?
PLK1 PBD block: -2.9%; BAZ2B block: 8.5%; G9a inh: 1.1%[59 µM]; JMJD2A Tudor inh: -16.6%; HP1b binding inh: 11.3%

How did COC(=O)C1(C(=O)OC)c2ccccc2CN(S(=O)(=O)c2ccc(C)cc2)C1CC(C)=O (configuration not stated) do in these assays?
PI5P4K alpha inh: -4.6; PLK1 PBD block: -1.2%

How did COC(=O)CSC1=C(C#N)C(c2cccc(OC)c2)CC(=O)N1 (configuration not stated) do in these assays?
PI5P4K alpha inh: 1.8; PLK1 PBD block: -9.8%; BAZ2B block: -5.8%; G9a inh: 70.8µM*; JMJD2A Tudor inh: -5.7%; HP1b binding inh: 48.7%

Results for Cc1ccc(NC(=S)NC2CCCCC2)cc1S(=O)(=O)N(C)C ?
PI5P4K alpha inh: -0.4; PLK1 PBD block: inconclusive; BAZ2B block: -10.7%; G9a inh: 39.8µM*; JMJD2A Tudor inh: -21.9%; HP1b binding inh: -15.1%

What do the screens show for `COc1ccccc1N1CCN(C(=O)COc2cc(C)ccc2C)CC1`?
PI5P4K alpha inh: -9.9; PLK1 PBD block: 21.2µM*; BAZ2B block: 0.6%; G9a inh: -9.6%[59 µM]; JMJD2A Tudor inh: 20µM*; HP1b binding inh: inconclusive

How did COc1ccc(NC(=O)c2ccc3c(SCC(=O)O)c4c(nc3c2)CCCC4)cc1Cl do in these assays?
BAZ2B block: -34.5%; G9a inh: inconclusive

What do the screens show for `CCN1CCN(C(=O)c2ccc(Sc3ccccc3Cl)c([N+](=O)[O-])c2)CC1`?
PI5P4K alpha inh: 1.0; PLK1 PBD block: -5.4%; BAZ2B block: -33.4%; G9a inh: 31.6µM*; JMJD2A Tudor inh: inconclusive; HP1b binding inh: -1.0%

How did CCn1cc(C(=O)Nn2cnnc2)c(=O)c2ccc(C)nc21 do in these assays?
PI5P4K alpha inh: -4.9; PLK1 PBD block: -1.5%; BAZ2B block: -32.3%; G9a inh: 50.1µM*; JMJD2A Tudor inh: inconclusive; HP1b binding inh: 22.8%

What do the screens show for `COc1ccc(-c2cc(CNS(=O)(=O)c3ccc(NC(C)=O)cc3)on2)cc1`?
PI5P4K alpha inh: -0.1; PLK1 PBD block: 7.5%; BAZ2B block: -24.4%; G9a inh: 35.8%; JMJD2A Tudor inh: 2.0%; HP1b binding inh: 14.7%

What do the screens show for `CCOc1ccccc1NC(=O)C(C)N(c1ccccc1)S(C)(=O)=O` (configuration not stated)?
BAZ2B block: -0.8%; G9a inh: -9.9%[59 µM]; JMJD2A Tudor inh: 5.5%; HP1b binding inh: 14.9%
